The text below walks through data of PubChem BioAssay (Tox21).

SMILES strings stand for the structures. Records with an inconclusive call do not appear. Entries that show only a call come without a potency. A number with no mark means an inactive call. Active and inactive are the calls of the source. Unless noted, calls follow the shape of the dose curve; as a rule, active = well fitted inhibition curve with a large enough effect in the repeat runs; inconclusive = weak or mixed curves; inactive = no such curve, though single readings can be large or run the other way. Where a SMILES comes first, the peptide text is derived from it. [ ]: non-standard residue; d: D form. pGlu = O=C1CC[C@@H](C(=O)O)N1

The nature of the first assay: qHTS assay to identify small molecule agonists of H2AX - cell viability counter screen (AID 1224847; calls by dose curve; also: top concentration of the series differs between compounds; nearly all actives have a fitted effect of over 30% in size). Particulars: CHO-K1 viability, CellTiter-Glo luminescence, 3 h; series mostly up to 154 µM. The procedure, abridged:
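We seed wild-type CHO-K1 cells overnight, treat them for 3 hr at 37C with compounds in 15-concentration series, and quantify remaining viability by CellTiter-Glo luminescence.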
On the technique in general: In qHTS, concentration-response curves come from the screen itself.
In the case of `Clc1cc(Cl)cc(Cl)c1`, the outcome was inactive.

As for `CCOC(=O)COC(=O)c1ccccc1C(=O)OCC`, the compound was classed as inactive.

`CC1=NN(c2cccc(S(=O)(=O)O)c2)C(=O)C1`: the outcome was inactive.

For `CN1CCC(=C2c3ccccc3CCc3cccnc32)CC1`, the compound was called inactive.

Take `Cc1nc(C2CCCCC2)c(-c2ccc(S(N)(=O)=O)c(F)c2)o1`: the compound was called inactive.

As for `Nc1ccn([C@@H]2O[C@H](CO)[C@@H](O)C2(F)F)c(=O)n1`, the call was inactive.

With `CCCCCCC1CCC(=O)O1` (configuration not stated), the compound was called inactive.

`C=COCC1CCC(COC=C)CC1` (configuration not stated): the result was inactive.

For `CC1(C)OC[C@@H](COC(=O)CCc2ccc(OC[C@@H](O)CNCCNC(=O)N3CCOCC3)cc2)O1`, the result was inactive.

Regarding `CC(=O)Oc1cccc(C)c1`, the outcome was inactive.

For the compound `CCC(C(=O)NC(=O)NC(C)=O)c1ccccc1` (configuration not stated), the compound was called inactive.

In the case of `O=C(O)CCCC[P+](c1ccccc1)(c1ccccc1)c1ccccc1`, the call was inactive.

For `CCCCOCCOC(=O)CCCCCCCCC(=O)OCCOCCCC`, the outcome was inactive.

As for `CCNC(=O)[C@@H]1CCCN1C(=O)[C@H](CCCN=C(N)N)NC(=O)[C@H](CC(C)C)NC(=O)CNC(=O)[C@H](Cc1ccc(O)cc1)NC(=O)[C@H](CO)NC(=O)[C@H](Cc1c[nH]c2ccccc12)NC(=O)[C@H](Cc1cnc[nH]1)NC(=O)[C@@H]1CCC(=O)N1` ([pGlu]HWSYGLRP-NHEt), the call was inactive.

The nature of the next assay: qHTS assay to identify small molecule antagonists of the estrogen related receptor (ERR) signaling pathway from Tox21 library (AID 1224848). Also: nearly all actives have a fitted effect of over 50% in size. Particulars: ERR reporter cell line, luciferase antagonist mode, 18 h; series mostly up to 92.4 µM. The procedure, abridged:
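ERR cell line, 2,000 cells/well. 6 h settle, then compound (DMSO) added; 18 h at 37 C; ONE-Glo luminescence after 30 min RT.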
For `Clc1cc(Cl)c(Cl)nc1Cl`, the Potency result was “inactive”.

Regarding `C[C@@H]1CCC[C@H](C)N1`, the Potency entry is “inactive”.

For `CCOC(=O)OC(C)OC1=C(C(=O)Nc2ccccn2)N(C)S(=O)(=O)c2ccccc21` (configuration not stated), the Potency entry is “inactive”.

Consider `O=C(O)CC(C(=O)O)S(=O)(=O)O` (configuration not stated), for which the Potency entry was “inactive”.

`CC(=O)c1ccccc1[N+](=O)[O-]`: the Potency result is “inactive”.

With `Cc1cccc(C)c1NC(=O)CC12CCCN1CCC2`, the Potency result was “inactive”.

Consider `OCCCCCO`, for which the Potency result was “inactive”.

Regarding `CC(COc1ccccc1)NN` (configuration not stated), the Potency entry was “inactive”.

For the compound `NS(=O)(=O)Cc1noc2ccccc12`, the Potency result is “inactive”.

In the case of `Cc1cc(C)c(N=Nc2c(O)c(S(=O)(=O)O)cc3cc(S(=O)(=O)O)ccc23)cc1C`, the activity, negative = inhibition is -9.99% [at 8.39 µM].

With `Nc1c2c(nc3c1CCC3)CCCC2`, the Potency entry was “inactive”.

As for `O=S(=O)(O)c1cccc2c(S(=O)(=O)O)cccc12`, the Potency entry is “inactive”.

On to `CCCCCCCCN1CCCC1=O`, for which the Potency result was “inactive”.

As to `CNCC(O)c1ccc(O)c(O)c1` (configuration not stated), the Potency entry is “inactive”.

Take `O=S(=O)(O)c1cccc(S(=O)(=O)O)c1`: the Potency entry is “inactive”.

With `CCCO[Si](OCCC)(OCCC)OCCC`, the Potency result was “inactive”.

As for `CC[C@H]1OC(=O)[C@H](C)[C@@H](O[C@H]2C[C@@](C)(OC)[C@@H](O)[C@H](C)O2)[C@H](C)[C@@H](O[C@@H]2O[C@H](C)C[C@H](N(C)C)[C@H]2O)[C@](C)(OC)C[C@@H](C)C(=O)[C@H](C)[C@@H](O)[C@]1(C)O`, the Potency entry was “inactive”.

With `C=CCCCCCCCCC(=O)OCC`, the Potency entry was “inactive”.

Take `CO[Si](C)(OC)c1ccccc1`: the Potency result was “inactive”.

On to `C=CCCC(=O)O`, for which the Potency result is “inactive”.

For `O=Cc1cccc(Br)c1`, the Potency result was “inactive”.

Regarding `C[N+]1(CC2COC(c3ccccc3)(c3ccccc3)O2)CCCCC1` (configuration not stated), the activity, negative = inhibition was 4.63% [at 19 µM].

For the compound `Clc1cc(Cl)cc(Cl)c1`, the Potency result is “inactive”.

In the case of `CCOC(=O)COC(=O)c1ccccc1C(=O)OCC`, the Potency entry was “inactive”.

For `CC1=NN(c2cccc(S(=O)(=O)O)c2)C(=O)C1`, the Potency result was “inactive”.

Regarding `Cc1nc(C2CCCCC2)c(-c2ccc(S(N)(=O)=O)c(F)c2)o1`, the Potency result is “inactive”.

Turning to `CCCCCCC1CCC(=O)O1` (configuration not stated), the Potency result was “inactive”.

As to `C=COCC1CCC(COC=C)CC1` (configuration not stated), the Potency entry is “inactive”.

On to `CC1(C)OC[C@@H](COC(=O)CCc2ccc(OC[C@@H](O)CNCCNC(=O)N3CCOCC3)cc2)O1`, for which the Potency result is “inactive”.

Turning to `CC(=O)Oc1cccc(C)c1`, the Potency result is “inactive”.

Consider `CCC(C(=O)NC(=O)NC(C)=O)c1ccccc1` (configuration not stated), for which the Potency result is “inactive”.

As to `CCCCOCCOC(=O)CCCCCCCCC(=O)OCCOCCCC`, the Potency entry is “inactive”.

Turning to `CCNC(=O)[C@@H]1CCCN1C(=O)[C@H](CCCN=C(N)N)NC(=O)[C@H](CC(C)C)NC(=O)CNC(=O)[C@H](Cc1ccc(O)cc1)NC(=O)[C@H](CO)NC(=O)[C@H](Cc1c[nH]c2ccccc12)NC(=O)[C@H](Cc1cnc[nH]1)NC(=O)[C@@H]1CCC(=O)N1` ([pGlu]HWSYGLRP-NHEt), the Potency result is “inactive”.
